This is a sample that favours compounds with a hit; in the whole collection about 12% have one here.
NS1 function inh: influenza NS1 inhibition. Potency, µM (series often up to 46.1 µM), inactives show at the highest dose activity, positive = more growth. actives 0.4% (n = 270,000). AID 2326; note: potency is the fitted concentration of half-maximal effect; actives are rising curves; nearly all actives have a fitted effect of over 50% in size
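S. cerevisiae expressing influenza A NS1, grown in glucose, washed, then diluted 1:100 into pH 6.0 -URA galactose medium with 23 nl compound. Growth recovery read as OD600; NS1-free strain serves as control.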
SARS PLpro yeast: SARS-CoV PLP inhibition in yeast; S. cerevisiae expressing SARS-CoV PLpro, growth rescue; Potency, µM (highest dose often 32.9 µM), without a hit: top-dose activity, positive = growth rescue, actives largely listed as activators; actives 0.19% (n = 330,000); note: potency is the fitted concentration of half-maximal effect; 0% is about no effect; nearly all actives have a fitted effect of over 55% in size
Cycloheximide cs: counter-screen for Shiga toxin inhibitors: cycloheximide protein synthesis inhibition. actives 12% (n = 300,000). max response, %. AID 2314. cell reporter, cycloheximide protein synthesis inhibition counterscreen; in the data active = max response mostly above about 13%, no sharp cut-off; inactive = mostly below about 14%; note: read at 38.3 µM for the half of the compounds with a filed dose; 0% is about no effect
Shiga toxin inh: inhibitors of Shiga toxin in Vero cells | Vero cells, Shiga toxin protein synthesis inhibition reporter | AID 2315 | inhibition, % at 38.7 µM | actives 9.2% (n = 290,000); in the data active = inhibition mostly above about 28%, no sharp cut-off; inactive = mostly below about 43%; note: 0% is about no effect
Starred values were filed as active, the others as inactive; ? = inconclusive; / = not tested or not shown. Unless noted, calls come from the whole dose curve.

SMILES	NS1 function inh	SARS PLpro yeast	Cycloheximide cs	Shiga toxin inh
COc1ccc(CNC(=O)Nc2cc(C)cc(C)c2)cc1	-5%	1%	24*	48*
S=C(NCCc1ccccc1)N1CCN(Cc2ccccc2)CC1	10%	-6%	31*	27
O=C(NCCc1ccccn1)c1c(-c2ccccc2)sc2ccccc12	/	-4%	/	/
COc1cccc(/C=C2\C(=O)C(=O)c3ccccc32)c1	9%	-3%	21*	77
COc1cc(C)ccc1OCCOc1c(C)cc(Cl)cc1Cl	-9%	-1%	1	-11
Cc1cc(C)cc(SCc2noc(C(=O)NCc3ccccc3)c2C(=O)NCc2ccccc2)c1	2%	0%	1	-3
COc1ccc(C(=O)O/N=C(\N)c2ccc(OC)c(OC)c2)c(OC)c1	-8%	-4%	48*	93*
O=C(Nc1ccc2nc(-c3cccnc3)[nH]c2c1)c1ccco1	-1%	10%	11	7
CCOc1ccc(N(CC(=O)Nc2ccccc2OC)S(C)(=O)=O)cc1	1%	-11%	9	14
CCc1ccccc1NC(=O)Nc1ccon1	-7%	-2%	3	-6
Cc1nnc(NC(=O)CSc2ccccc2N)s1	11%	1%	26*	38
COc1ccc(CCC(=O)N2CCCSC2=Nc2ccc(C(C)=O)cc2)cc1	-12%	16%	21*	-1
CCOC(=O)C1=CN(Cc2ccco2)S(=O)(=O)NC1c1ccc(F)c(Cl)c1 (configuration not stated)	/	4%	/	/
O=C(NCCN1CCCCC1)c1ccc2c(c1)OCCO2	2%	-1%	14*	31
CCOc1ccc(NC(=O)CN(C)S(=O)(=O)c2ccc3c(c2)CCC(=O)N3)cc1	-6%	1%	-4	0
COc1cc(N=c2ssnc2Cl)cc(OC)c1OC	-142%	-24%	-2	-8
CCC/C=C1/CCCOC(C(=O)NCCOC)(C(F)(F)F)C1 (configuration not stated)	/	/	19	-3
CCc1nc(Nc2ccc(F)cc2)c2oc3ccccc3c2n1	-54%	-5%	36*	45
Cc1cc(C)cc(Oc2ccc(C(F)(F)F)cc2C#N)c1	5%	0%	-2	-5
O=C(NCCc1ccccc1F)c1cccc2cccnc12	-8%	-14%	52*	82*
Cc1ccccc1N(C(=O)c1ccccn1)C(C(=O)NCc1ccccc1)c1ccncc1 (configuration not stated)	-6%	0%	1	-6
COCCN(CCOC)c1nc(-c2ccc(C)cc2)nc2ccccc12	-67%	-5%	13*	73*
O=S(=O)(c1ccc2c(c1)nc1n2CCC1)N1CCOCC1	3%	0%	-6	11
Cc1ccc(CSc2nc3ccccc3c(=O)n2Cc2ccco2)cc1	3%	-14%	13	63*
O=C(NCc1cc([N+](=O)[O-])ccc1O)c1cccnc1Sc1ccc(Cl)cc1	-53%	-3%	40*	43*
SMILES	NS1 function inh	SARS PLpro yeast	Cycloheximide cs	Shiga toxin inh
Cc1ccc(NC(=S)N2CCCC(c3nc4ccc(C)cc4[nH]3)C2)c(C)c1 (configuration not stated)	15%	-5%	10*	6
C=CCC[C@@H](Cc1ccc(F)cc1)C(=O)OC[C@@H](Cc1ccccc1)NC(=O)[C@@H](CC=C)CC(=O)N[C@@H](CO)Cc1ccccc1	/	1%	/	/
CCCCOC(=O)c1ccc(NC(=O)c2cc(Cl)ccc2OC)cc1	-1%	-2%	10	-3
CCCc1cc(=O)n2[nH]c(-c3ccc(Cl)cc3)cc2n1	12%	-5%	57*	92*
COc1cccc(/C=C/C(=O)OCC(=O)c2c[nH]c3ccccc23)c1OC	0%	6%	11*	32
COc1ccccc1NC(=O)COc1ccc(Br)cc1CO	-3%	2%	21	15
Cc1cc(C)n(C(=O)/C(C#N)=C/N(C)C)n1	/	0%	-2	-16
Cc1ccc(C2=NN(C(=O)CSc3nc4ncc(Cl)cc4[nH]3)C(c3ccco3)C2)cc1 (configuration not stated)	/	-14%	14*	27
COc1ccc(/C=N/NC(=O)c2cc(-c3ccccc3)nc3ccccc23)c(OC)c1	?	0%	18*	40

From PubChem BioAssay
